Results as given in PubChem BioAssay AID1863 (Southern Research Specialized Biocontainment Screening …, 2009).
Screen size: about 300,000 compounds; about 480 (0.16%) were called active.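 Rule for the calls: active = inhibition over 29.93%, a cutoff 3 SD above the screen mean, later confirmed by dose response; inconclusive = inhibition over 29.93% but no dose response follow-up; inactive = inhibition at most 29.93% or unconfirmed.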 Not all results are given here. Measured potencies and affinities stand elsewhere.

Assay: inhibitors of PhoP regulon expression, primary screen, Salmonella Typhimurium, GFP reporter (AID 1863);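 note: 0% = low Mg2+ inducing control and 100% = high Mg2+ repressing control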
Conditions: S. Typhimurium PhoP-regulated promoter GFP reporter, 4 h; at 50 µM; active compounds read high

inhibition, inactive:
Cc1c(Cl)cccc1NC(=S)N1CCOCC1 -2.07%
O=C(Nc1c2c(nn1-c1cccc(Cl)c1)CS(=O)(=O)C2)C1CC1 -4.19%
CCNC(=S)Nc1ccc(-c2nc3ccccc3[nH]2)cc1 -10.4%
COc1ccc(NC(=O)c2cn3c(nc4ccccc43)c(C#N)c2C)cc1 -3.66%
CC1CCN(S(=O)(=O)c2ccc3c(c2)c(=O)c(C(=O)N2CCOCC2)cn3C)CC1 -0.29%
Cc1c(CC(=O)N[C@@H](C)C(=O)O)c(=O)oc2c(C)c3occ(-c4ccccc4)c3cc12 9.42%
C=CCN(Cc1nc(-c2ccccc2)no1)C(=O)c1ccc2c(c1)OCO2 1.88%
O=[N+]([O-])c1ccc(/C=N/NC(=S)Nc2ccccc2)o1 18.4%
O=C(/C=C/c1cccc([N+](=O)[O-])c1)NCCSCc1cccc(Cl)c1 -1.04%
CCCCCCCCCC(=O)N1CCN(c2cc3c(cc2F)c(=O)c(C(=O)O)cn3CC)CC1 6.32%
CCn1cc(C(=O)O)c(=O)c2cnc(N3CCN(C(=S)NC(=O)c4ccc(F)c(F)c4)CC3)nc21 7.64%
CCOC(=O)c1sc(N)c(C#N)c1CSc1nnc(C2CC2)n1N 0.84%
COc1cccc2c1OC[C@@H](CO)[C@H]2N(C)C(=O)Nc1ccc(Cl)cc1 -5.57%
CO[C@@]1(NC(=O)CSCC#N)C(=O)N2C(C(=O)O)=C(CSc3nnnn3C)CS[C@@H]21 2.92%
Cn1nnnc1SCC1=C(C(=O)O)N2C(=O)C(NC(=O)C3CC3c3ccccc3)C2SC1 (centres undefined) 5.81%
COC(=O)C(C)Oc1cc(OC(C)C(=O)OC)c2c(-c3ccccc3)cc(=O)oc2c1 (centres undefined) -1.83%
c1ccc(-c2ccc(-c3ccccn3)nn2)nc1 17.9%
c1ccc(-c2ccccn2)nc1 1.51%
C[C@H](NC(=O)C1CC(=O)N(c2ccc3c(c2)OCCO3)C1)C(=O)NC1CCCC1 (some centres undefined) -3.6%
CCN(CC)C(=O)COc1ccc(N(C)S(=O)(=O)c2ccc(NC(C)=O)cc2)cc1 -5.37%
COc1cc(Nc2ncnc(N)n2)cc(OC)c1OC -3.05%
COc1cc(-c2nc(N)n[nH]2)cc(OC)c1OC -10.2%
COc1cccc(OCCNc2cc(Cl)ccc2[N+](=O)[O-])c1 6.62%
Cc1ccc(NC(=O)C2(C)Cc3ccccc3C(=O)O2)cc1 (centres undefined) -8.33%
O=C(CNC(=O)c1ccccc1)Nc1cccc(C(F)(F)F)c1 -8.93%
CC1CCN(CC(=O)Nc2cccc(C(=O)Nc3cccc(C(F)(F)F)c3)c2)CC1 0.24%
O=C1CCN(N=Nc2cccc(Cl)c2)N1 -4.47%
COc1ccc(N2CCN(C(=O)CN(C3CCCCC3)S(C)(=O)=O)CC2)cc1 -3.93%
O=S(=O)(NCc1ccccc1)NCc1ccccc1F -1.32%
O=C(O)c1ccc(CNCc2ccccc2F)cc1 0.78%
Cc1csc(C(=O)O)c1NC(=O)c1c(Cl)cccc1Cl -3.3%
CCOC(=O)c1cn(CC)c2cc3c(cc2c1=O)OCO3 7.75%
CCn1cc(C(=O)N[C@H](C(=O)O)C(C)C)c(=O)c2cc3c(cc21)OCO3 25.9%
CCn1nc(C(=O)N2CCN(Cc3ccc4c(c3)OCO4)CC2)c2ccccc2c1=O -2.79%
CCn1ccc(=O)c2cc3c(cc21)OCO3 2.11%
Cn1c(SCC(=O)NC2CCCCC2)nnc1-c1cc2cc(Cl)ccc2o1 5.87%
CCC(=O)NC(c1cccs1)c1ccc2cccnc2c1O (centres undefined) 27%
CC(C)CC(=O)NC(c1cccs1)c1ccc2cccnc2c1O (centres undefined) 9.48%
O=C1OCc2cc(NC(=O)C3CCCO3)ccc21 (centres undefined) 13.1%
COc1ccc(Cc2nc3ccc(C(=O)N4CCC[C@H]4CO)cc3o2)cc1 -5.77%
Cc1ccc(C)c2c1[nH]c1ccccc12 -11.2%
COc1ccc2[nH]c3c(=S)nc[nH]c3c2c1 11.1%
COc1ccc2[nH]c3c(Cl)ncnc3c2c1 2%
Cc1cc2[nH]c3ccccc3c2c(C)n1 17.6%
Cc1ccc(C2(c3noc(CN(C)Cc4ccccn4)n3)CCCC2)cc1 1.51%
O=C(O)Cn1c(O)c(C2=c3ccccc3=NC2=O)sc1=O 3.25%
COc1cccc(N/C(N)=N/c2nc(C(F)(F)F)cc(C(F)(F)F)n2)c1 -1.8%
O=S1(=O)N=C(N/N=C/c2ccco2)c2ccccc21 11.7%
O=S1(=O)N=C(N/N=C/c2cccs2)c2ccccc21 0.95%
S=c1[nH]c2ccccc2n2c(=S)[nH]nc12 4.88%
O=c1[nH]c2ccccc2n2cnnc12 3.8%
C=CCn1c(SCC(=O)OCC)nc2cc(C(=O)NCc3ccco3)ccc2c1=O -4.98%
CCCn1nc(C(=O)OCC(=O)Nc2cccc(S(N)(=O)=O)c2)c2ccccc2c1=O -1.14%
Nc1c2ccccc2nc2ccccc12 20.8%
Nc1[nH]nc2nc3ccccc3cc12 0.6%
Nc1nc(-c2cccnc2)nn1C(=O)c1ccccc1Cl 0.52%
COc1ccc(-c2csc(NC(=O)COC(=O)c3ccco3)n2)cc1 5.57%
Cc1ccc(C(=O)OCC(=O)NC(=O)c2cccn2C)cc1[N+](=O)[O-] -12.8%
COCCCn1c(Cc2csc(Nc3ccc(F)cc3)n2)nnc1SCC(N)=O 0.4%
COc1ccc(/C(C)=N/NC(=O)CNC(=O)c2ccncc2)cc1 -0.07%
N=c1n(CC(=O)c2ccc([N+](=O)[O-])cc2)c2ccccc2n1Cc1ccc(Cl)cc1 25.9%
N=c1n(CC(=O)c2ccc([N+](=O)[O-])cc2)c2ccccc2n1Cc1ccccc1 39%
Cc1cc(C)n(C(=O)CNC(=O)c2ccc3c(c2)OCCO3)n1 -15.6%
CCO[C@@H]1OC(C(=O)N2CCCCCCC2)=C[C@H](c2cn(C(C)=O)c3ccccc23)[C@H]1CCCO -5.2%
COc1ccc(C)cc1-n1c(-c2ccncc2)n[nH]c1=S -9.19%
Cc1cccc(NC2=CC(=O)CC(C)(C)C2)c1C 2.2%
CC(C(=O)c1ccc(Br)cc1)[n+]1cccc(NC(=O)c2ccccc2)c1 (centres undefined) -0.32%
CC(C(=O)c1ccc(-c2ccccc2)cc1)[n+]1cccc(C(N)=O)c1 (centres undefined) 2.06%
O=C(C[n+]1cccc(CNC(=O)c2ccc(OC(F)F)cc2)c1)Nc1ccc(F)cc1 5.04%
O=C(C[n+]1cccc(CNC(=O)c2ccc(OC(F)F)cc2)c1)Nc1cccc(C(F)(F)F)c1 25.3%
CCOc1ccc(C(=O)NCC(=O)N2CCC3CCCCC3C2)cc1OCC (centres undefined) 7.73%
COc1cc(-c2nnc(SCC(=O)/C(C#N)=C(\C)N)o2)cc(OC)c1OC 0.61%
CCOc1ccc(CCN2C(=O)C(=O)N([C@H](CCCN(C)Cc3ccccc3)CNCc3ccccc3)C[C@@H]2C(C)C)cc1 12.1%
CN(CCCC[C@H](CNCc1ccc(-c2ccccc2)cc1)N1C[C@H](c2ccccc2)N(CCc2ccc(Cl)c(Cl)c2)C(=O)C1=O)Cc1ccc(-c2ccccc2)cc1 8.2%
CCc1ccc(N2C(=O)Nc3ccccc3C2(O)C(=O)N2CCN(c3ccccn3)CC2)cc1 (centres undefined) 10.3%
Cn1c(CSc2nc3ccccc3s2)nnc1SCC(=O)NCc1ccccn1 -6.01%
Cc1cc(/C=C2/C(=O)NN(c3ccccc3)C2=O)c(C)n1-c1ccc(O)cc1 -4.21%
O=C1NN(c2ccccc2)C(=O)/C1=C/c1coc2ccccc2c1=O 8.22%
CCOC(=O)C1=C(O)/C(=C/c2cccc(OC)c2O)N=C1C -9.18%
Cn1c(CCCNC(=O)c2cccs2)nc2ccccc21 -1.8%
Cc1ccc(NC(=O)c2ncc(Cl)c(Cl)c2Cl)cc1C 2%
Nc1cn(C2OC(CO)C(O)C2O)c(=O)[nH]c1=O (centres undefined) 3.77%
O=c1[nH]c(=O)n(C2OC(CO)C(O)C2O)cc1Br (centres undefined) 3.95%
Cc1cc(CNC(=O)c2cccnc2Cl)c2ccccc2n1 1.03%
CC[n+]1c(/C=C/Nc2ccccc2)sc2ccccc21 -20.8%
CCN1/C(=C/C=C/C=C/C=C/c2sc3ccccc3[n+]2CC)Sc2ccccc21 -8.59%
CC[n+]1c(/C=C(/C)SC)sc2ccccc21 0.31%
CC[n+]1c(/C=C(\C)SC)sc2ccccc21 0.17%
CCN1/C(=C\C=C(C(C)=O)C(C)=O)Sc2ccccc21 -11.4%
CC[n+]1c(/C=C/C=C/N(C(C)=O)c2ccccc2)sc2cc(OC)ccc21 -71.7%
CCN1/C(=C/c2ccc3cc(C)ccc3[n+]2CC)Sc2ccccc21 -133%
CC[n+]1c(/C=C/C=C/N(C(C)=O)c2ccccc2)sc2ccccc21 -10.1%
COCCN1CCC(CNCc2c(C(=O)N3CCCCC3)nc3c(C)cccn23)C1 (centres undefined) -11.8%
CCOc1ccccc1CN1CCN(Cc2ccon2)CC1CCO (centres undefined) -9.77%
